# HSF1 inh: HSF1 inhibition. NIH3T3-HGL HSE-luciferase, MG132-induced, luminescence 8 h; stronger effect = lower value. activity change, negative = inhibition, % at 7.5 µM (by protocol). hit rate 0.77% among 300,000;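 active means more than half of replicate wells show activity change below -50%, luminescence cut by over half; inconclusive means some wells, but at most half, below -50%; inactive means no replicate well below -50%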;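 further: luciferase reports HSF-1 transcriptional activity via heat shock element; 0% = median of DMSO wells and -100% = zero luminescence signal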
# EBV LMP1 NFkB: inhibitors of Epstein-Barr LMP1-induced NF-kappaB reporter | AID 504558 | hit rate 0.69% among 350,000 | inhibition, % at 12.5 µM | LMP1-induced NF-kappaB luciferase reporter cells, luminescence; in the data active means inhibition above about 41%; inconclusive means no clear call, values can overlap the other calls;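 further: 0% = neutral control wells and 100% = reference inhibitor control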
# HSF1 activator: increases HSF-1 driven luciferase reporter signal; NIH3T3-HGL HSF-1 luciferase reporter, MG132, 8 h; 100% = twice DMSO control signal; activation, % at 9 µM; hit rate 1.7% among 300,000;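 active means mean replicate activation of at least 50% with a set share of replicates each reaching 50%; inconclusive means only one of those two conditions met; inactive means mean below 50% and too few replicates reaching it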;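 further: 0% = median of the neutral control wells and 100% = twice that signal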
# TWEAK-Fn14 inh: inhibitors of TWEAK-Fn14 interaction signaling. TWEAK-stimulated Fn14 reporter cells, luciferase luminescence, 8 h. inhibition, % at 10 µM. hit rate 2% among 360,000; in the data active means inhibition above about 50%
# TROY signal inh: inhibitors of TROY-dependent NF-kB signaling; AID 1347056; Q293 LMP1-TROYcd NF-kB luciferase reporter, 4 h; hit rate 0.98% among 360,000; inhibition, % at 10 µM;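 active means compounds whose plate-normalised and pattern-corrected inhibition of the luciferase reporter signal at the single screening dose is 50% or more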
# LGR2 antag: inhibitors of bursicon-induced Drosophila LGR2 receptor cAMP signaling; HEK293 LGR2, CRE-luciferase, bursicon-stimulated, 4 h; inhibition, % at 9.99 µM; hit rate 0.35% among 380,000; AID 720647;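 active means drop in luminescence signal, shown as inhibition above about 50% in the replicate tests, limit read from the data, passing the limit was not always enough; inconclusive means probably only some replicates passing the limit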;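 further: agonist challenge used bursicon conditioned medium at about half maximal strength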
# Starred values were filed as active, the others as inactive; ? = inconclusive; . = no result given. An excerpt weighted towards active compounds, which were near 3.6% of everything screened.
SMILES,HSF1 inh,EBV LMP1 NFkB,HSF1 activator,TWEAK-Fn14 inh,TROY signal inh,LGR2 antag
CNc1nc(SC(C)C(=O)Nc2ccc(Cl)c(Cl)c2)nc(N2CCOCC2)n1 (stereo unspecified),12.2,9.3,68.2*,-23.9,3.4,-38.9
O=C(N/N=C/c1ccc2cccc(OCc3ccccc3)c2n1)c1ccc(Br)cc1,0.6,-3.1,9.0,66.2*,14.3,.
Cc1ccc2nc(CSc3nc(C)cc(C)c3C#N)[nH]c2c1,-26.7,-74.8,-27.4,37.6,59.3*,.
Cn1c(=O)c(=O)n(C)c2cc(S(=O)(=O)N3CCCC3C(=O)Nc3ccc(F)cc3)ccc21 (stereo unspecified),-3.1,9.4,-6.3,-10.7,-4.1,-1.5
O=C(C[C@@H]1C[C@@H]2c3cc(NC(=O)Cc4ccncc4)ccc3O[C@@H]2[C@H](CO)O1)NCc1ccc2c(c1)OCO2,.,.,.,.,.,-2.1
COc1cc2nc(CSc3nc(-c4ccc(F)cc4)cs3)[nH]c(=O)c2cc1OC,21.1,-5.0,66.7*,11.0,-11.7,32.3
CC(C)Cc1cc(C(=O)Nc2cccc(O)c2)no1,7.7,-1.7,20.8,64.9*,22.2,41.4
C[C@H](CO)N1C[C@H](C)[C@@H](CN(C)Cc2ccc3c(c2)OCO3)Oc2c(NC(=O)Nc3ccc(C(F)(F)F)cc3)cccc2C1=O,.,.,.,.,.,59.9*
CCc1[nH]nc2c1C(c1ccsc1)C(C#N)=C(N)O2 (stereo unspecified),15.7,16.1,52.8*,3.1,19.0,.
COc1ccc(N2CCN(C(=O)c3ccc(COc4ccc([N+](=O)[O-])cc4)o3)CC2)cc1,9.1,-14.4,36.0,50.6*,26.8,-1.0
NNc1nc(-c2ccccc2)c2cc(Cl)ccc2n1,4.3,3.5,3.0,3.0,-20.3,-14.9
COc1ccc(S(=O)(=O)N[C@@H]2CC[C@H](CC(=O)O)O[C@@H]2CO)cc1,.,.,.,.,.,-6.9
COc1ccc2c(c1)/C(=C\c1cccc(/C=C3/C(=O)Nc4ccc(OC)cc43)n1)C(=O)N2,.,89.4*,.,100.4*,30.7,73.7*
c1ccc(CN(CC2=NCCN2)c2ccccc2)cc1,0.1,2.8,6.9,-18.3,7.3,.
Cn1nnnc1Sc1ncnc2scc(-c3cccc4c3sc3ccccc34)c12,.,-18.1,.,24.7,-9.3,31.6
COc1cccc(NC(=O)N2C[C@@H](O)COC[C@@H]3O[C@H](CC(=O)NC4CCCC4)CC[C@H]32)c1,.,.,.,.,.,-11.5
CC(C)(C)c1ccc(C(=O)NCCOc2ccccc2F)cc1,-70.8*,6.3,-74.0,94.6*,75.0*,67.2*
Oc1ccc(/C=N/Nc2ncc(Br)cn2)c(O)c1,51.1,-15.0,79.1*,5.2,-42.5,-27.7
NCC[C@H]1CC[C@@H](NC(=O)C2CCCC2)[C@@H](CO)O1,.,.,.,.,.,1.5
O=C(Nc1ccc2ccccc2n1)c1ccccc1Br,34.0,-32.0,70.9*,4.2,-31.3,-63.9
COc1ccc(C2c3sc(=O)[nH]c3SC3C4CCC(C4)C23)cc1 (stereo unspecified),-3.6,3.5,-9.6,64.5*,.,.
COc1ccc2nc(SCC(=O)O)nc(C)c2c1,.,-2.1,.,-4.0,-4.8,.
Cc1ccc(NC(=O)c2ccccc2O)cc1,41.3,-29.8,82.3*,0.2,.,-41.7
CN(C)CCNC(=O)c1cccc(NS(=O)(=O)c2ccc(Cl)c(Cl)c2)c1,-2.0,-5.3,1.0,-9.0,6.1,18.6
Cc1ccc(C)n1NC(=O)c1ccccc1O,-84.8*,-1.1,-88.1,17.6,-8.0,4.4
SMILES,HSF1 inh,EBV LMP1 NFkB,HSF1 activator,TWEAK-Fn14 inh,TROY signal inh,LGR2 antag
C=C(C)COc1ccc(-c2[nH]ncc2-c2ccccc2)c(O)c1,3.4,0.9,9.1,1.7,6.8,.
Cc1ccc(S(=O)(=O)C(NC(=O)c2ccccc2)=C(Cl)Cl)cc1,33.2,-111.0,29.0,64.7*,-45.3,.
COc1ccc(CN(C)C(=O)c2cc(S(=O)(=O)Nc3ccccc3F)ccc2C)c(OC)c1,4.6,.,27.9,53.0*,-19.0,2.6
CCC(C)(C)c1ccc2c(c1)C(=O)c1ccccc1C2=O,-4.1,-14.9,-7.4,61.1*,48.0,-39.4
Cc1cc(NC(=O)C2CC(=O)N(c3cccc(C)c3C)C2)no1 (stereo unspecified),-0.8,-3.6,21.9,1.8,-20.5,-12.8
Oc1ccccc1Nc1nc(NCc2ccco2)c2ccccc2n1,13.1,2.7,-6.5,13.2,12.7,-19.9
CC(=O)c1coc2c1cc(O)c1ccccc12,3.0,7.9,8.8,-28.8,47.4,.
